Screening data as filed in PubChem.
Compounds with a hit are over-represented: about 1.3% of the library has one in this group of screens.
CRFR2-BP antag = CRF-BP/CRF-R2 complex antagonism. hit rate 0.59% among 350,000. HEK293 CRF-R2/CRF-BP, CRF-induced calcium fluorescence. AID 588475. inhibition, % at 11.8 µM;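 active = inhibition of the ligand-induced calcium signal above about 50% at the single tested concentration, limit read from the data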
CRFR2-BP ag = CRF-BP/CRF-R2 complex agonism | HEK293 CRF-R2/CRF-BP, calcium dye fluorescence (FLIPR); percent of saturating CRF peptide response | activation, % at 13.2 µM | hit rate 0.46% among 350,000 | AID 588473;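 active = activation of at least 50%, plus an integration ratio under a set limit after plate pattern correction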;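 note: plate controls were neutral control wells without compound for no effect and CRF at EC100 for full effect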
RTF Ca sens act = cardiac RTF calcium sensitization. P19429+P45379. IANBD-labeled TnC RTF fluorescence at EC20 calcium; 0% EC20 calcium, 100% full calcium. activation, % at 7.2 µM. hit rate 0.24% among 340,000. AID 493008;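 active = activation above the mean over all tested compounds plus 3 SD, cut at about 30% in these data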;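 note: rise in fluorescence read as greater calcium sensitivity of cardiac thin filaments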
Cardiac RTF inh = cardiac RTF calcium desensitization. P19429+P45379. IANBD-labeled cardiac RTF, Ca2+ fluorescence. inhibition, % at 7.15 µM. hit rate 0.12% among 340,000;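 active = inhibition above the mean inhibition of all tested compounds plus 3 SD, cut at about 17% in these data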;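 note: assay run at fixed EC70 calcium of 1.6 mM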
* marks the source's active call; other numbers are inactive results; i = inactive; / = no result shown; + = active, no number.

SMILES	CRFR2-BP antag	CRFR2-BP ag	RTF Ca sens act	Cardiac RTF inh
CCc1ccc(OCCOCC(O)CNC(C)(C)C)cc1 (stereo not given)	-15	58*	-3	-4
O=C1CCCN1c1nccs1	-12	3	-3	0
O=C(Nc1ccc(S(=O)(=O)Nc2nccs2)cc1)c1c(F)c(F)c(F)c(F)c1F	2	-3	-3	-3
Cc1cc2nc3c(=O)[nH]c(=O)[nH]c3nc2c([N+](=O)[O-])c1N	-23	60*	140*	-133
O=C(c1ccc2c(=O)n(Cc3ccccc3Cl)c(=S)[nH]c2c1)N1CCCC1	4	1	8	-12
CC(=O)c1cccc(Nc2nc3ccccc3n3cnnc23)c1	116*	-1	-3	-1
COc1ccc(-c2nnc(-c3cc4c(ccc5ccccc54)oc3=O)o2)cc1	43	29	-6	-9
Cc1cccc(OCC(=O)NNC(=O)c2ccc3nc[nH]c3c2)c1	1	2	-5	-3
COc1ccc(C)cc1NCc1cccc(OC)c1OC	78*	-3	11	-3
CC(=O)N/N=C/c1cc(C(C)C)cc(/C=N/NC(C)=O)c1O	-47	92*	10	-17
OCCCNc1nc(-c2ccccc2)c2cc(Br)ccc2n1	-25	9	-5	-4
O=C(NCC(NS(=O)(=O)OCC(Cl)(Cl)Cl)c1ccccc1)C(F)(F)F (stereo not given)	-4	2	1	-2
O=S(=O)(NC1CCCCC1N1CCOCC1)c1ccc(Cl)cc1 (stereo not given)	-131	133*	2	-8
CCOc1cc(C)ccc1OCc1nnc(SCC(=O)c2cccc([N+](=O)[O-])c2)n1C	56*	-1	-2	0
Cc1ccc(OCn2c(=O)sc3ccccc32)cc1	55*	-2	-6	-5
COc1cc(/C=C/c2c([N+](=O)[O-])c(=O)n(C)c(=O)n2C)cc(OC)c1OC	-7	0	-3	3
C/C(=N\NC(=O)c1ccc(-c2ccccc2)cc1)C1C(=O)c2ccccc2C1=O	41	15	3	-4
O=C(O)c1ccc(-n2ncc3c2/C(=C/c2cccc([N+](=O)[O-])c2)CC3)cc1	73*	-6	4	0
Cc1cc(Br)ccc1NC(=O)CN(C)C(=O)c1cc([N+](=O)[O-])ccc1N1CCOCC1	11	-4	-5	-4
CC(=O)Nc1ccc(Cl)c(C(N)=O)c1	-13	0	2	-12
C=CCN1C(=O)/C(=C2/Sc3ccccc3N2CC)SC1=S	-10	11	10	-9
COc1ccc(NC(=O)Nc2ccc3c(c2)OCO3)c(C)c1	53*	-1	0	3
CCc1ccccc1N1C(=O)C2CC(C)=C(C)CC2C1=O (stereo not given)	50*	0	4	4
Cc1ccc(N=Cc2sc(O)c3ccccc23)c(C)c1	-58	21	49*	-15
COCCCNc1c2c3c(cccc3[nH]c1=O)C(=O)c1ccccc1-2	-192	204*	+	i
SMILES	CRFR2-BP antag	CRFR2-BP ag	RTF Ca sens act	Cardiac RTF inh
CCN(c1ccc(NS(=O)(=O)c2cc(Cl)ccc2Cl)cc1)C(C)C	55*	-4	-2	-6
CCOC(=O)/C(C#N)=C\C=C1C=CN(C)C=C1	-19	46	59*	-76
O=C([C@H](Cc1ccc(O)cc1)n1cc(CCO)nn1)N1CCNCC1	-4	2	0	1
CC(=O)N1CCCC(C(=O)c2ccc(Oc3ccccc3)cc2)C1 (stereo not given)	-3	0	6	2
O=c1c(O)c(-c2ccccc2)oc2ccccc12	-8	24	0	-9
CN(/N=C/c1cc([N+](=O)[O-])ccc1O)c1ccccc1	20	-2	2	-5
O=C(COC(=O)c1cc2ccccc2cc1O)NC1CCCCC1	87*	-1	0	-6
COc1cc(C=O)ccc1OCCOCCOc1ccc(Cl)cc1Cl	69*	-2	-3	6
Cn1c(=O)c2cc3c(nc2n(C)c1=O)CC(c1ccccc1)CC3=O (stereo not given)	67*	-5	1	6
C/C(=N\NC(=O)c1ccc(Br)cc1)C1C(=O)c2ccccc2C1=O	55*	14	7	-1
O=C(N/N=C/c1ccc(O)c(O)c1)c1ccc(CSc2cccc3cccnc23)cc1	77*	-1	3	-6
COc1ccccc1C(=O)NC(=O)COC(=O)CCOc1ccc(C)cc1	-2	0	-2	-19
COc1cccc2ccc(CC(O)(c3ccccc3)c3ccccc3)nc12	58*	4	/	/
Brc1ccc(-c2noc(CCc3ccccc3)n2)o1	61*	1	11	2
C#CCOc1ccc(/C=C2\SC(=S)N(Cc3cccnc3)C2=O)cc1	17	0	2	-12
O=C(COC(=O)/C=C/c1ccccc1Cl)NC1CCCCCC1	14	-5	0	-5
CCCCn1c(SC(C)C(N)=O)nc2cc(C(=O)OC)ccc2c1=O (stereo not given)	-7	-1	-3	-21
COc1cccc(C(=O)OCC(=O)NCCC2=CCCCC2)c1	103*	-6	1	-6
O=C(c1ccc(N2CCNCC2)cc1)c1cccnc1	62*	-3	-7	-10
O=c1[nH]c2ccccc2c(O)c1O	97*	0	1	-2
N#Cc1c2ccc(O)cc2n2ccccc12	-71	73*	0	4
COc1ccc2cc(-c3ccccc3)c(=O)oc2c1	9	1	3	-4
COCCNC(=O)C(OC(=O)c1nsc(Cl)c1Cl)C(C)C (stereo not given)	5	0	-5	0
CCCCCCC1CC(=CN(C)C)C(=O)O1 (stereo not given)	-18	0	/	/
Cc1[nH]c2ccccc2c1/C=N/Nc1ccccc1[N+](=O)[O-]	5	0	-6	4
